# Measured values from the supplement of paper PMC8728848.
# This is one part of a sample in which the strongest signals are shown more often than they occur.
# Assays:
# Test in all cases: glycan array binding signal (z-score within array); higher = stronger binding
# Settings in all cases: glycan notation: IUPAC condensed, linker removed
# [1] = target: Gal(b1-4)GlcNAc(b1-2)[Gal(b1-4)GlcNAc(b1-4)]Man(a1-3)[Gal(b1-4)GlcNAc(b1-2)[Gal(b1-4)GlcNAc(b1-6)]Man(a1-6)]Man(b1-4)GlcNAc(b1-4)GlcNAc
# Procedure, shortened: (§1)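 From the Consortium for Functional Glycomics database, 3228 arrays were curated, keeping only those whose protein sequence was available. Binding is given as a within-array Z-score averaged across arrays sharing a protein sequence and across linkers. Negative Z-scores can be read as non-binding.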
# [2] = target: Gal(b1-4)GlcNAc(b1-2)[Gal(b1-4)GlcNAc(b1-6)]Man(a1-6)[Gal(b1-4)GlcNAc(b1-2)Man(a1-3)]Man(b1-4)GlcNAc(b1-4)[Fuc(a1-6)]GlcNAc
# Procedure, shortened: as §1
# [3] = target: Gal(b1-4)GlcNAc(b1-3)Gal(b1-3)GlcNAc
# Procedure, shortened: as §1
# [4] = target: Gal(b1-4)GlcNAc(b1-3)Gal(b1-4)GlcNAc(b1-2)Man(a1-3)[Gal(b1-4)GlcNAc(b1-3)Gal(b1-4)GlcNAc(b1-2)Man(a1-6)]Man(b1-4)GlcNAc(b1-4)[Fuc(a1-6)]GlcNAc
# Procedure, shortened: as §1
# [5] = target: Gal(b1-4)GlcNAc(b1-3)Gal(b1-4)GlcNAc(b1-3)Gal(b1-4)GlcNAc
# Procedure, shortened: as §1
# [6] = target: Gal(b1-4)GlcNAc(b1-3)Gal(b1-4)GlcNAc(b1-3)Gal(b1-4)GlcNAc(b1-2)Man(a1-3)[Gal(b1-4)GlcNAc(b1-3)Gal(b1-4)GlcNAc(b1-3)Gal(b1-4)GlcNAc(b1-2)Man(a1-6)]Man(b1-4)GlcNAc(b1-4)GlcNAc
# Procedure, shortened: as §1
# [7] = target: Gal(b1-4)GlcNAc(b1-3)Gal(b1-4)GlcNAc(b1-3)Gal(b1-4)GlcNAc(b1-2)Man(a1-3)[Gal(b1-4)GlcNAc(b1-3)Gal(b1-4)GlcNAc(b1-3)Gal(b1-4)GlcNAc(b1-2)Man(a1-6)]Man(b1-4)GlcNAc(b1-4)[Fuc(a1-6)]GlcNAc
# Procedure, shortened: as §1
# [8] = target: Gal(b1-4)GlcNAc(b1-3)Gal(b1-4)GlcNAc(b1-3)Gal(b1-4)GlcNAc(b1-3)Gal(b1-4)GlcNAc(b1-2)Man(a1-3)[Gal(b1-4)GlcNAc(b1-3)Gal(b1-4)GlcNAc(b1-3)Gal(b1-4)GlcNAc(b1-3)Gal(b1-4)GlcNAc(b1-2)Man(a1-6)]Man(b1-4)GlcNAc(b1-4)[Fuc(a1-6)]GlcNAc
# Procedure, shortened: as §1
# [9] = target: Gal(b1-4)GlcNAc(b1-3)Gal(b1-4)GlcNAc(b1-3)Gal(b1-4)GlcNAc(b1-3)Gal(b1-4)GlcNAc(b1-3)Gal(b1-4)GlcNAc(b1-2)Man(a1-3)[Gal(b1-4)GlcNAc(b1-3)Gal(b1-4)GlcNAc(b1-3)Gal(b1-4)GlcNAc(b1-3)Gal(b1-4)GlcNAc(b1-3)Gal(b1-4)GlcNAc(b1-2)Man(a1-6)]Man(b1-4)GlcNAc(b1-4)GlcNAc
# Procedure, shortened: as §1
# [10] = target: Gal(b1-4)GlcNAc(b1-3)Gal(b1-4)GlcNAc(b1-3)Gal(b1-4)GlcNAc(b1-3)Gal(b1-4)GlcNAc(b1-3)Gal(b1-4)GlcNAc(b1-3)Gal(b1-4)GlcNAc(b1-2)Man(a1-3)[Gal(b1-4)GlcNAc(b1-3)Gal(b1-4)GlcNAc(b1-3)Gal(b1-4)GlcNAc(b1-3)Gal(b1-4)GlcNAc(b1-3)Gal(b1-4)GlcNAc(b1-3)Gal(b1-4)GlcNAc(b1-2)Man(a1-6)]Man(b1-4)GlcNAc(b1-4)GlcNAc
# Procedure, shortened: as §1
# [11] = target: Gal(b1-4)GlcNAc(b1-3)Gal(b1-4)GlcNAc(b1-3)[Gal(b1-4)GlcNAc(b1-3)Gal(b1-4)GlcNAc(b1-6)]GalNAc
# Procedure, shortened: as §1
# [12] = target: Gal(b1-4)GlcNAc(b1-6)GalNAc
# Procedure, shortened: as §1
# Gal3S4S(b1-4)GlcNAc = target: Gal3S4S(b1-4)GlcNAc
# Procedure, shortened: as §1
# Gal4S6S(b1-4)GlcNAc = target: Gal4S6S(b1-4)GlcNAc
# Procedure, shortened: as §1
# GalNAc6S(b1-4)GlcNAc = target: GalNAc6S(b1-4)GlcNAc
# Procedure, shortened: as §1
# [13] = target: GlcNAc6S(b1-3)Gal(b1-4)GlcNAc
# Procedure, shortened: as §1
# [14] = target: Man(a1-2)Man(a1-3)[Man(a1-2)Man(a1-6)]Man
# Procedure, shortened: as §1
# [15] = target: Man(a1-2)Man(a1-3)[Man(a1-2)Man(a1-6)]Man(a1-6)[Man(a1-2)Man(a1-2)Man(a1-3)]Man(b1-4)GlcNAc(b1-4)GlcNAc
# Procedure, shortened: as §1
# Man(b1-4)GlcNAc = target: Man(b1-4)GlcNAc
# Procedure, shortened: as §1
# Neu5Ac(a2-3)Gal = target: Neu5Ac(a2-3)Gal
# Procedure, shortened: as §1
# [16] = target: Neu5Ac(a2-3)Gal(b1-3)GlcNAc(b1-4)Gal(b1-4)Glc
# Procedure, shortened: as §1
# [17] = target: Neu5Ac(a2-3)Gal(b1-3)[GlcNAc(b1-6)]GalNAc
# Procedure, shortened: as §1
# Neu5Ac(a2-3)Gal(b1-4)Glc = target: Neu5Ac(a2-3)Gal(b1-4)Glc
# Procedure, shortened: as §1
# [18] = target: Neu5Ac(a2-3)Gal(b1-4)GlcNAc(b1-2)Man(a1-3)[Neu5Ac(a2-6)Gal(b1-4)GlcNAc(b1-2)Man(a1-6)]Man(b1-4)GlcNAc(b1-4)GlcNAc
# Procedure, shortened: as §1
# [19] = target: Neu5Ac(a2-3)Gal(b1-4)GlcNAc(b1-6)[Gal(b1-3)]GalNAc
# Procedure, shortened: as §1
# [20] = target: Neu5Ac(a2-3)[Neu5Ac(a2-6)]GalNAc
# Procedure, shortened: as §1
# [21] = target: Neu5Ac(a2-6)Gal(b1-4)GlcNAc(b1-2)Man(a1-3)[Gal(b1-4)GlcNAc(b1-2)Man(a1-6)]Man(b1-4)GlcNAc(b1-4)GlcNAc
# Procedure, shortened: as §1
# [22] = target: Neu5Gc(a2-3)Gal(b1-4)GlcNAc(b1-3)Gal(b1-4)GlcNAc(b1-2)Man(a1-3)[Neu5Gc(a2-3)Gal(b1-4)GlcNAc(b1-3)Gal(b1-4)GlcNAc(b1-2)Man(a1-6)]Man(b1-4)GlcNAc(b1-4)GlcNAc
# Procedure, shortened: as §1
binder,measurement,setting,value
PX14343H-pdi-506-26-506 (Parabacteroides distasonis) (protein) QPTGTMTTDSKLTSKESALALTNSAYLKNTVFNKMTPGWGCNTILLLEYMTGKATSENSQSNYKDFQDLLVSDRSLYIEDWWQDCYAGIANCNLALQKLGEFENLDASLVNGYMAEVKFMRALYYFYLVRIFGDVPKITTVQSELGELQVSRAPVKEIYDEIIIPDLLEAEQSDLAFSDHTGRVSMGAVKALLADVYLTYAGYPLQGGKSYYAESAKRSLEVIKSNEYTLFTDYESLRLPSQNNKGEFIYQVQFSLNKRHNESVRIFLPSRSGISAYDLEYGSLIPTKEFVESFEKGDKRTEEKQYFFTNYKGHPSKFSPGAAELEFMDLNGYYIYKFFDQVAVDNTAKSDLNWSVYRYTDVLLMYAEAQVNADGTPNQQSIDIVNQIRGRAGLAPFKQTNASAFLEEVWDQRYFDLCYENKMWFDMLRTRKIRDDKSGEYVDFIGYKTNWGKVYTETQLLFPIPLSERQANPNLTQNQGY,glycan array binding signal (z-score),[1],-0.221
same,glycan array binding signal (z-score),[2],0.886
same,glycan array binding signal (z-score),[3],-0.366
same,glycan array binding signal (z-score),[4],6.92
same,glycan array binding signal (z-score),[5],-0.114
same,glycan array binding signal (z-score),[6],3.24
same,glycan array binding signal (z-score),[7],6.72
same,glycan array binding signal (z-score),[8],0.292
same,glycan array binding signal (z-score),[9],0.552
same,glycan array binding signal (z-score),[10],4.45
same,glycan array binding signal (z-score),[11],0.311
same,glycan array binding signal (z-score),[12],-0.235
same,glycan array binding signal (z-score),Gal3S4S(b1-4)GlcNAc,-0.293
same,glycan array binding signal (z-score),Gal4S6S(b1-4)GlcNAc,-0.505
same,glycan array binding signal (z-score),GalNAc6S(b1-4)GlcNAc,0.278
same,glycan array binding signal (z-score),[13],-0.337
same,glycan array binding signal (z-score),[14],-0.49
same,glycan array binding signal (z-score),[15],-0.329
same,glycan array binding signal (z-score),Man(b1-4)GlcNAc,-0.406
same,glycan array binding signal (z-score),Neu5Ac(a2-3)Gal,-0.52
same,glycan array binding signal (z-score),[16],-0.388
same,glycan array binding signal (z-score),[17],-0.522
same,glycan array binding signal (z-score),Neu5Ac(a2-3)Gal(b1-4)Glc,-0.335
same,glycan array binding signal (z-score),[18],4.89
same,glycan array binding signal (z-score),[19],-0.127
same,glycan array binding signal (z-score),[20],-0.483
same,glycan array binding signal (z-score),[21],2.9
same,glycan array binding signal (z-score),[22],-0.486
